# Reference: PubChem BioAssay (NCI)
# Compounds without any hit were thinned out: in the full panel of roughly 83,000, 20% have a hit.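 For each line, cells grew in 96-well plates with the test compound present at a single concentration for 48 hours.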 Calls of active or inactive are those of the source. How the source made its calls: active means growth percent below 10; inactive means the rest.
# Test system: HOP-62 NSCLC
# Test: NCI-60 one-dose screen, 48 h (100 = growth as untreated, 0 = no growth, -100 = all killed)
# Conditions: 10 µM unless noted
row,Structure (SMILES),growth
1,COc1ccc(-c2cn(-c3cc(OC)c(OC)c(OC)c3)c(=O)n2C(C)=O)cc1,83.7% (inactive)
2,O=C1NC(=O)c2c1c1c3ccccc3ccc1c1[nH]c3ccc(Br)cc3c21,22.3% (inactive)
3,O=C(Cn1c2c(c3ccccc31)CCCC2)Nc1ccc(-c2nc3ccccc3s2)cc1,102% (inactive)
4,COc1ccc(C/C(C)=C(/c2ccc(OCCN3CCCCC3)cc2)c2ccc(OC(=O)NCc3ccccc3)cc2)cc1,-89.2% (active)
5,CC(C)OC(=O)c1ccc2[nH]c(O)c(C(=Nc3ccc(N(C)C(=O)CN4CCN(C)CC4)cc3)c3ccccc3)c2c1,-68.8% (active)
6,COc1cc(N2C(=O)[C@H](O)C2c2ccc(SC)cc2)cc(OC)c1OC (stereo not given in full),21.6% (inactive)
7,CCCCOC(=O)OCc1cc(=O)c(O)co1,109% (inactive)
8,COc1ccc(C2=Nc3c/c(=C\c4c(O)[nH]c5ccc(Cl)cc45)ccc3=N2)cc1,28.2% (inactive)
9,O=C(Nc1cccc([N+](=O)[O-])c1)c1cc2ccccc2cc1O,0.534% (active)
10,O=C(/C=C/c1cn(-c2ccccc2)nc1-c1ccc([N+](=O)[O-])cc1)c1ccc(Cl)cc1,24.5% (inactive)
11,CC(C)CCC[C@@H](C)[C@H]1CC[C@H]2[C@@H]3CC=C4C[C@@H](C(C(=O)O)C(=O)O)CC[C@]4(C)[C@H]3CC[C@]12C,-54.8% (active)
12,CN(C)CCNC(=O)c1cccc(-c2cnc3ccc(-c4ccc5c(c4)OCO5)nn23)c1,88.4% (inactive)
13,N#Cc1c(-c2ccc(Cl)cc2)nc(SCC(=O)NC2=NN=C(c3ccccc3)CS2)[nH]c1=O,68.9% (inactive)
14,Cc1ccc2c3c(c(=O)[nH]c2c1)C1(C(C#N)=C(N)O3)c2cc(Br)ccc2-c2ccc(Br)cc21,-27.5% (active)
15,CCCCCCC1(C)NCCO1 (stereo not given),105% (inactive)
16,COc1cc(CNS(=O)(=O)c2ccc(C)cc2)ccc1OCc1cn(-c2ccc(F)cc2)nn1,102% (inactive)
17,Cc1cc(N)c2cc(NC(=O)/C=C\c3ccccc3Cl)ccc2n1,-71.5% (active)
18,CCOC(=O)C(=Cc1cccc(Br)c1)C(=O)OCC,85.1% (inactive)
19,COc1cc(NC(C)CCCNC(C)C)c2ncccc2c1OC (stereo not given),98.3% (inactive)
20,COc1ccc2cc(-c3ccc(NC(C)=O)c(=O)o3)ccc2c1,94.3% (inactive)

row,Structure (SMILES),growth
1,COc1cc(CNS(=O)(=O)c2ccc(C)cc2)ccc1OCc1cn(-c2ccc(Br)cc2)nn1,92.4% (inactive)
2,O=S(=O)(NCCNc1cc(-c2c(-c3cccc(O)c3)nc3sccn23)ccn1)c1ccc(C(F)(F)F)cc1,71.8% (inactive)
3,COc1ccc(/C=N/C2=C(C#N)C(c3cccc(Cl)c3)c3c(ccc4ccccc34)O2)cc1 (stereo not given),49.5% (inactive)
4,N#CC1C=CN(CC(N)=O)c2ccc3cccnc3c21 (stereo not given),95.2% (inactive)
5,COc1ccc2c(c1)[n+]([O-])c(C(=O)/C=C/C=C(\Cl)c1cc(OC)c(OC)c(OC)c1)c(C)[n+]2[O-],-3.57% (active)
6,O=S(=O)(Nc1ccc(Cl)cc1)c1ccc(-c2cnc(C3CC3)o2)cc1,28.8% (inactive)
7,Cc1nc2c(=O)[nH]c(SCC(=O)Nc3cccc(F)c3)nc2[nH]c1=O,98.9% (inactive)
8,Nc1nc2c([nH]1)c1[nH]c3ccccc3c1c1[nH]c3ccccc3c21,67.8% (inactive)
9,O=C(Cn1cc(CN2CCCCCC2)nn1)Nc1ccc2c(ccn2Cc2ccccc2)c1,80.6% (inactive)
10,O=C(Nc1cc(Cl)ccc1O)c1ccc(Nc2ccnc(C(F)(F)F)c2)cc1,46.3% (inactive)
11,COc1cccc(NC(=O)Cn2cc(CN3CCN(c4ccnc5cc(Cl)ccc45)CC3)nn2)c1,71.6% (inactive)
12,CC(C)(C)n1cc(-c2ccnc(NCCNS(=O)(=O)c3cccc4ccccc34)c2)c(-c2cccc(F)c2)n1,26.4% (inactive)
13,C/C(Nc1ccc(Cl)c(Cl)c1)=C1\CCOC1=O,80.3% (inactive)
14,Cc1c(-c2nc3ccc(F)cc3c(=O)[nH]2)c2ccccc2n1C,38.4% (inactive)
15,CC(C)n1cnc2c(=S)nc[nH]c21,108% (inactive)
16,Oc1c(Cl)cc(Cl)c2ccc(Cn3cc(-c4cc(C(F)(F)F)cc(C(F)(F)F)c4)nn3)nc12,101% (inactive)
17,COC(=O)c1c2c(c[n+]([O-])c1C)C(=O)C(NCc1ccccc1)=CC2=O,4.14% (active)
18,COc1ccc2[nH]cc(-c3nc(-c4cn(C)c5c(Cl)nccc45)cs3)c2c1,56.6% (inactive)
19,Clc1ccc(CNc2c3ccccc3nc3ccccc23)cc1,53% (inactive)
20,CCOC(=O)c1cc(-c2ccc([N+](=O)[O-])cc2)n(-c2ccc(C(=O)O)c(O)c2)c1C,103% (inactive)

# Test system: NCI-H460 lung
# Test: as above
# Conditions: 10 µM unless noted
row,Structure (SMILES),growth
1,COc1ccc(-c2cn(-c3cc(OC)c(OC)c(OC)c3)c(=O)n2C(C)=O)cc1,106% (inactive)
2,O=C1NC(=O)c2c1c1c3ccccc3ccc1c1[nH]c3ccc(Br)cc3c21,3.5% (active)
3,O=C(Cn1c2c(c3ccccc31)CCCC2)Nc1ccc(-c2nc3ccccc3s2)cc1,101% (inactive)
4,COc1ccc(C/C(C)=C(/c2ccc(OCCN3CCCCC3)cc2)c2ccc(OC(=O)NCc3ccccc3)cc2)cc1,-90% (active)
5,CC(C)OC(=O)c1ccc2[nH]c(O)c(C(=Nc3ccc(N(C)C(=O)CN4CCN(C)CC4)cc3)c3ccccc3)c2c1,-57.9% (active)
6,COc1cc(N2C(=O)[C@H](O)C2c2ccc(SC)cc2)cc(OC)c1OC (stereo not given in full),5.6% (active)
7,CCCCOC(=O)OCc1cc(=O)c(O)co1,101% (inactive)
8,COc1ccc(C2=Nc3c/c(=C\c4c(O)[nH]c5ccc(Cl)cc45)ccc3=N2)cc1,43.5% (inactive)
9,O=C(Nc1cccc([N+](=O)[O-])c1)c1cc2ccccc2cc1O,3.41% (active)
10,O=C(/C=C/c1cn(-c2ccccc2)nc1-c1ccc([N+](=O)[O-])cc1)c1ccc(Cl)cc1,29.1% (inactive)
11,CC(C)CCC[C@@H](C)[C@H]1CC[C@H]2[C@@H]3CC=C4C[C@@H](C(C(=O)O)C(=O)O)CC[C@]4(C)[C@H]3CC[C@]12C,-71.5% (active)
12,CN(C)CCNC(=O)c1cccc(-c2cnc3ccc(-c4ccc5c(c4)OCO5)nn23)c1,4.35% (active)
13,N#Cc1c(-c2ccc(Cl)cc2)nc(SCC(=O)NC2=NN=C(c3ccccc3)CS2)[nH]c1=O,110% (inactive)
14,Cc1ccc2c3c(c(=O)[nH]c2c1)C1(C(C#N)=C(N)O3)c2cc(Br)ccc2-c2ccc(Br)cc21,-56.5% (active)
15,CCCCCCC1(C)NCCO1 (stereo not given),106% (inactive)
16,COc1cc(CNS(=O)(=O)c2ccc(C)cc2)ccc1OCc1cn(-c2ccc(F)cc2)nn1,103% (inactive)
17,Cc1cc(N)c2cc(NC(=O)/C=C\c3ccccc3Cl)ccc2n1,-78.3% (active)
18,CCOC(=O)C(=Cc1cccc(Br)c1)C(=O)OCC,68.2% (inactive)
19,COc1cc(NC(C)CCCNC(C)C)c2ncccc2c1OC (stereo not given),98.6% (inactive)
20,COc1ccc2cc(-c3ccc(NC(C)=O)c(=O)o3)ccc2c1,100% (inactive)

row,Structure (SMILES),growth
1,COc1cc(CNS(=O)(=O)c2ccc(C)cc2)ccc1OCc1cn(-c2ccc(Br)cc2)nn1,110% (inactive)
2,O=S(=O)(NCCNc1cc(-c2c(-c3cccc(O)c3)nc3sccn23)ccn1)c1ccc(C(F)(F)F)cc1,21.1% (inactive)
3,COc1ccc(/C=N/C2=C(C#N)C(c3cccc(Cl)c3)c3c(ccc4ccccc34)O2)cc1 (stereo not given),16.8% (inactive)
4,N#CC1C=CN(CC(N)=O)c2ccc3cccnc3c21 (stereo not given),103% (inactive)
5,COc1ccc2c(c1)[n+]([O-])c(C(=O)/C=C/C=C(\Cl)c1cc(OC)c(OC)c(OC)c1)c(C)[n+]2[O-],102% (inactive)
6,O=S(=O)(Nc1ccc(Cl)cc1)c1ccc(-c2cnc(C3CC3)o2)cc1,9.01% (active)
7,Cc1nc2c(=O)[nH]c(SCC(=O)Nc3cccc(F)c3)nc2[nH]c1=O,102% (inactive)
8,Nc1nc2c([nH]1)c1[nH]c3ccccc3c1c1[nH]c3ccccc3c21,8.05% (active)
9,O=C(Cn1cc(CN2CCCCCC2)nn1)Nc1ccc2c(ccn2Cc2ccccc2)c1,102% (inactive)
10,O=C(Nc1cc(Cl)ccc1O)c1ccc(Nc2ccnc(C(F)(F)F)c2)cc1,7.25% (active)
11,COc1cccc(NC(=O)Cn2cc(CN3CCN(c4ccnc5cc(Cl)ccc45)CC3)nn2)c1,97.5% (inactive)
12,CC(C)(C)n1cc(-c2ccnc(NCCNS(=O)(=O)c3cccc4ccccc34)c2)c(-c2cccc(F)c2)n1,-26.9% (active)
13,C/C(Nc1ccc(Cl)c(Cl)c1)=C1\CCOC1=O,92.5% (inactive)
14,Cc1c(-c2nc3ccc(F)cc3c(=O)[nH]2)c2ccccc2n1C,16.2% (inactive)
15,CC(C)n1cnc2c(=S)nc[nH]c21,111% (inactive)
16,Oc1c(Cl)cc(Cl)c2ccc(Cn3cc(-c4cc(C(F)(F)F)cc(C(F)(F)F)c4)nn3)nc12,101% (inactive)
17,COC(=O)c1c2c(c[n+]([O-])c1C)C(=O)C(NCc1ccccc1)=CC2=O,-30.3% (active)
18,COc1ccc2[nH]cc(-c3nc(-c4cn(C)c5c(Cl)nccc45)cs3)c2c1,6.1% (active)
19,Clc1ccc(CNc2c3ccccc3nc3ccccc23)cc1,16.4% (inactive)
20,CCOC(=O)c1cc(-c2ccc([N+](=O)[O-])cc2)n(-c2ccc(C(=O)O)c(O)c2)c1C,65.2% (inactive)
